Our source for the Potency and outcome values is PubChem BioAssay (Tox21).

Experiment [1] in a line: qHTS assay for small molecule agonists of the p53 signaling pathway (AID 651631; calls by dose curve; further: nearly all actives have a fitted effect of over 15% in size; further: potency means the concentration at half of the fitted maximal effect). The method, boiled down: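 Fluorescence intensity from cleaved LiveBLAzer B/G substrate (2 h, room temperature) served as the signal. Beforehand, HCT-116 reporter cells bearing p53 response elements were treated 16 h at 37 °C with DMSO-dissolved compounds.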
In general terms: In qHTS, concentration-response curves come from the screen itself.

Experiment [2] in a line: qHTS assay for small molecules that induce genotoxicity in human embryonic kidney cells expressing luciferase-tagged ATAD5 (AID 651632). Further: nearly all actives have a fitted effect of over 15% in size. Further: potency means the concentration at half of the fitted maximal effect. The method, boiled down:
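Cells were seeded at 2,000 per well, dosed with compound, and incubated 16 hr at 37C in 5% CO2. Luciferase activity was then quantified after a 30 min room-temperature incubation with Amplite.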

Experiment [3] in a line: qHTS assay for small molecule agonists of the p53 signaling pathway - cell viability (AID 651633; calls by dose curve;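 further: p53RE-bla HCT reporter cells with a stable beta-lactamase p53 reporter; series mostly up to about 83 µM; nearly all actives have a fitted effect of over 30% in size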). The method, boiled down:
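Viability counter-read: CellTiter-Glo luminescence (30 min, room temperature) in the same p53RE-bla plates. These plates had been exposed to compounds for 16 h at 37 C.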

Experiment [4] in a line: qHTS assay for small molecules that induce genotoxicity in human embryonic kidney cells expressing luciferase-tagged ATAD5 - cell viability (AID 651634; calls by dose curve; further: nearly all actives have a fitted effect of over 25% in size). The method, boiled down:
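Cells (HEK293T, luciferase-tagged ATAD5) are seeded at 2,000 per well, dosed with compound or DMSO vehicle, and incubated 15.5 hr at 37C and 5% CO2. CellTiter-Fluor is added for 30 min before fluorescence is measured.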

A short description of experiment [5]: qHTS assay for small molecule disruptors of the mitochondrial membrane potential - cell viability (AID 720634; calls by dose curve;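 further: human HepG2 liver cancer cells; series mostly up to about 83 µM; nearly all actives have a fitted effect of over 20% in size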). The method, boiled down:
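Cytotoxicity was measured by ATP quantitation in HepG2 wells that had first been treated with compound for 1 hr and stained with m-MPI dye; CellTiter-Glo incubation was 30 min at room temperature.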

Experiment [6] is described as follows: qHTS assay for small molecule disruptors of the mitochondrial membrane potential (AID 720635). Further: potency means the concentration at half of the fitted maximal effect. The method, boiled down: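 Mitochondrial membrane potential tracked with Mito-MPS dye, red aggregates (ex 540/em 590 nm) against green monomers (ex 490/em 535 nm). Compound treatment 1 hr at 37C, dye 30 min in HepG2.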
Experiment [7] is described as follows: qHTS assay to test for compound auto fluorescence at 590 nm (red) in HepG2 cells (AID 720674). The method, boiled down: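 Red autofluorescence (Ex/Em 540/590 nm, Rose Bengal sodium equivalents) was measured in HepG2 cells, 2,000 per well in MEM plus 10% FBS, plated overnight at 37 C. Readings were taken 1 hr after adding 23 nL compound or DMSO, at 37 C and 5% CO2.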

Experiment [8] in a line: qHTS assay to test for compound auto fluorescence at 535 nm (green) in HepG2 cells (AID 720675).
Experiment [9] can be described thus: qHTS assay to test for compound auto fluorescence at 460 nm (blue) in HEK293 cells (AID 720678). The method, boiled down:
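HEK293 cells (2,000 per well, medium with 10% dialyzed FBS) attached for 4-5 hr at 37C, then received compound and stood overnight at 37C, 5% CO2. Blue fluorescence was read at Ex/Em 405/460 nm and expressed relative to triamterene.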

Experiment [10] is described as follows: qHTS assay to test for compound auto fluorescence at 590 nm (red) in HEK293 cells (AID 720679). The method, boiled down:
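HEK293 cells (2,000/well, medium with 10% dialyzed FBS) attached for 4-5 hr at 37C, received 23 nL compound and were incubated overnight at 37C, 5% CO2. Red fluorescence was then read at 540/590nm Ex/Em, referenced to Rose Bengal sodium.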

Where “and” joins values, the source holds several entries; their conditions need not be identical. Identical values can stand only once. Values without a mark were called inactive. Records with an inconclusive call do not appear. Calls of active or inactive are those of the source. Unless noted, the call rests on the fitted dose curve; in most records, active means well fitted curve in the direction sought with a large enough effect in the repeat runs; inconclusive means weak or mixed curves; inactive means no such curve, though single readings can be large; an effect the other way counts as inactive or inconclusive.

Take `Clc1ccccc1-c1nc(-c2ccncc2)no1`: the Potency result in experiment [1], in experiment [3], in [4], in [5], in [6] and in experiment [9] was “inactive” throughout. Further, the Potency in [2] was 6.68 µM (active). Further, the molecule was classed as inactive in experiment [7], in [8] and in experiment [10].

For `C/C(=C(\CCO)SS/C(CCO)=C(\C)N(C=O)Cc1cnc(C)nc1N)N(C=O)Cc1cnc(C)nc1N`, the Potency entry in experiment [1], in experiment [2], in experiment [3], in [4], in [5] and in experiment [6] was “inactive” each time. Besides, the Potency entry in experiment [9] is “inactive”. Also, the outcome in [7], in experiment [8] and in [10] was inactive.

Consider `CCCCCCOC(=O)c1ccccc1`, for which the Potency result in [1], in [2], in experiment [3], in experiment [4], in experiment [5] and in experiment [6] was “inactive” throughout. For the same molecule, the Potency entry in [9] was “inactive”. In addition, the outcome in experiment [7], in experiment [8] and in experiment [10] was inactive.

`Cc1cc(C)n(CO)n1`: the Potency result in experiment [1], in experiment [2], in experiment [3], in [4], in [5] and in [6] was “inactive” each time. The Potency result in experiment [9] is “inactive”. For the same molecule, the call in experiment [7], in [8] and in experiment [10] was inactive.

On to `CS(C)=O`, for which the Potency entry in [1], in experiment [2], in [3], in [4], in experiment [5] and in [9] was “inactive” each time. Besides, the outcome in [7], in experiment [8] and in experiment [10] was inactive.

For the molecule `COc1ccc(/C=C/S(=O)(=O)NC(=O)c2ccc(C)cc2Cl)cc1`, the values for the Potency in experiment [1], in [2] and in [6] were 30.6 µM (active), 21.7 µM (active) and 61.1 µM (active), respectively. Besides, the Potency entry in experiment [3], in experiment [4], in [5] and in [9] was “inactive” each time. Moreover, the result in experiment [7], in experiment [8] and in [10] was inactive.

As for `CCCCCC1CCC(=O)O1` (configuration not stated), the Potency entry in experiment [1], in [2], in [3], in experiment [4], in experiment [5] and in [6] was “inactive” in each case. Further, the Potency result in experiment [9] is “inactive”. Further, the molecule was classed as inactive in experiment [7], in experiment [8] and in experiment [10].

In the case of `CCC(C)CCCC(C)(C)O` (configuration not stated), the Potency result in [1], in [2], in experiment [3], in [4], in [5] and in experiment [9] was “inactive” each time. Further, the result in experiment [7], in experiment [8] and in [10] was inactive.

`Nc1nc(Cl)nc2c1ncn2[C@H]1C[C@H](O)[C@@H](CO)O1`: the Potency in experiment [1] was 841 nM (active) and 341 nM (active). The Potency entry in experiment [2], in [3], in experiment [4], in [5], in experiment [6] and in experiment [9] was “inactive” each time. In addition, the call in experiment [7], in [8] and in [10] was inactive.

For `O=C1OC(=O)C2CC=CCC12` (configuration not stated), the Potency result in experiment [1], in [2], in experiment [3], in experiment [4], in [5] and in experiment [6] was “inactive” each time. For the same molecule, the Potency result in experiment [9] was “inactive”. Besides, the result in [8] and in experiment [10] was inactive.

As for `NCCOCCOCCN`, the Potency entry in [1], in experiment [2], in [3], in experiment [4], in [5] and in experiment [9] was “inactive” in each case. Further, the outcome in experiment [7], in experiment [8] and in experiment [10] was inactive.

For `CC1(C)[C@@H]2CC[C@]3(C2)[C@@H]1C(=O)CCC3(C)C`, the Potency entry in experiment [1], in experiment [2], in experiment [3], in [4], in experiment [5] and in experiment [6] was “inactive” in each case. Besides, in experiment [9], the Potency entry was “inactive”. Also, the molecule was called inactive in [8] and in experiment [10].

Regarding `O=C(O)c1ccccc1-n1cc(C(=O)O)c(=O)c2cc(Nc3c(F)cc(F)cc3Cl)c(Cl)cc21`, the Potency entry in [1], in experiment [2], in experiment [3], in experiment [4], in experiment [5] and in [6] was “inactive” throughout. For the same molecule, the Potency entry in experiment [9] is “inactive”. Besides, the molecule was called inactive in [7], in experiment [8] and in experiment [10].

`C1CCN(CN2CCCCC2)CC1`: the Potency result in experiment [1], in experiment [2], in [3], in experiment [4], in [5] and in experiment [6] was “inactive” throughout. In experiment [9], the Potency result was “inactive”. In addition, the molecule was classed as inactive in experiment [7], in [8] and in [10].

For `O=C(O)CNc1ccccc1`, the Potency result in experiment [1], in [2], in experiment [3], in [4], in experiment [5] and in experiment [6] was “inactive” throughout. Also, the Potency entry in experiment [9] is “inactive”. In addition, the molecule was classed as inactive in [8] and in [10].

Consider `COc1cc(C)c(Cc2cnc(N)nc2N)cc1OC`, for which the Potency result in [1], in [2], in [3], in [4], in experiment [5] and in [9] was “inactive” in each case. For the same molecule, the molecule was called inactive in [8] and in [10].

Regarding `O=C(Cl)c1cc(Cl)cc(Cl)c1`, the Potency result in experiment [1], in [2], in [3], in experiment [4], in experiment [5] and in experiment [9] was “inactive” each time. For the same molecule, the result in experiment [8] and in [10] was inactive.

Take `O=C1CCCN1CCO`: the Potency entry in experiment [1], in [2], in [3], in experiment [5], in experiment [6] and in experiment [9] was “inactive” in each case. Moreover, the result in experiment [7], in [8] and in [10] was inactive.

With `CCCCOc1ccc(N)cc1`, the Potency result in experiment [1], in [2], in [3], in experiment [4], in experiment [5] and in [9] was “inactive” throughout. Moreover, the outcome in [8] and in [10] was inactive.

With `CCCC(=O)OCc1ccccc1`, the Potency entry in experiment [1], in [2], in [3], in experiment [4], in experiment [5] and in experiment [9] was “inactive” in each case. Also, the outcome in experiment [7], in [8] and in experiment [10] was inactive.

For `CO[C@@H]1COCC[C@@H]1N[C@@H]1CC[C@@](C(=O)N2CCc3ncc(C(F)(F)F)cc3C2)(C(C)C)C1`, the Potency result in experiment [1], in [2], in experiment [3], in experiment [4], in [5] and in experiment [9] was “inactive” throughout. Also, the outcome in experiment [7], in experiment [8] and in [10] was inactive.

With `Cc1c(Cl)cccc1[N+](=O)[O-]`, the Potency result in experiment [1], in [2], in experiment [3], in experiment [4], in experiment [5] and in [9] was “inactive” throughout. For the same molecule, the call in [8] and in [10] was inactive.

Consider `C=CC(C)(O)CC/C=C(/C)CCC=C(C)C` (configuration not stated), for which the Potency result in experiment [1], in [2], in experiment [3], in experiment [5], in experiment [6] and in experiment [9] was “inactive” each time. Moreover, the outcome in experiment [7], in experiment [8] and in [10] was inactive.
